The record followed here is PubChem BioAssay (Tox21).

Test [1] in a line: A CellTox Green Cytotoxicity Assay to monitor cytotoxicity in HEK293 cells - 32 hour (AID 1224881). Note: nearly all actives have a fitted effect of over 40% in size. Note: potency is the fitted concentration of half-maximal effect. The method, boiled down:
(§1)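 Read-out: fluorescence of a cell-impermeant cyanine dye staining DNA of dead cells, proportional to cytotoxicity. HEK293, 600 cells/well with reagent, compound (23 nL DMSO) added after 5 h; reads at 0, 8, 16, 24, 32, 40 h.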

Test [2] is described as follows: A CellTox Green Cytotoxicity Assay to monitor cytotoxicity in HepG2 cells - 0 hour (AID 1224882). Note: nearly all actives have a fitted effect of over 35% in size. The method, boiled down:
(§2)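 HepG2, 600 cells/well premixed w/ CellTox Green; 5 h settle, 37 C/5% CO2; pintool cpd add (DMSO); 37 C, 40 h; fluorescence read at 0, 8, 16, 24, 32, 40 h.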

Test [3] is described as follows: A CellTox Green Cytotoxicity Assay to monitor cytotoxicity in HepG2 cells - 32 hour (AID 1224883). Note: nearly all actives have a fitted effect of over 50% in size. Note: potency is the fitted concentration of half-maximal effect. In outline: as §2
Test [4] is described as follows: A CellTox Green Cytotoxicity Assay to monitor cytotoxicity in HEK293 cells - 8 hour (AID 1224884). Note: nearly all actives have a fitted effect of over 35% in size. Note: potency is the fitted concentration of half-maximal effect. In outline:
as §1

Test [5] can be described thus: qHTS RealTime-Glo MT Cell Viability Assay in HepG2 cells - 16 hour (AID 1224885). Note: nearly all actives have a fitted effect of over 50% in size. Note: potency is the fitted concentration of half-maximal effect. The method, boiled down:
(§3)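 Cells + NanoLuc/prosubstrate dispensed (600 cells/well) → 5 h at 37 C/5% CO2 → compounds in DMSO transferred → 40 h incubation at 37 C, luminescence read at 0, 8, 16, 24, 32, 40 h.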

Test [6] can be described thus: qHTS RealTime-Glo MT Cell Viability Assay in HEK293 cells - 24 hour (AID 1224886). For activity change, negative = cytotoxicity: top concentration of the series differs between compounds. Note: nearly all actives have a fitted effect of over 50% in size. Note: potency is the fitted concentration of half-maximal effect. The method, boiled down: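 Tox21 10K qHTS, HEK293, 600 cells/well, RealTime-Glo reagent co-dispensed with cells; 5 h preincubation, compound by pintool, 37 C, luminescence at 0–40 h.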
Test [7] is described as follows: qHTS RealTime-Glo MT Cell Viability Assay in HEK293 cells - 8 hour (AID 1224887). For activity change, negative = cytotoxicity: top concentration of the series differs between compounds. Note: nearly all actives have a fitted effect of over 50% in size. Note: potency is the fitted concentration of half-maximal effect. In outline: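 Luminescence readout at each listed time point; HEK293, 600 cells/well, RealTime-Glo MT reagent added with cells; compounds pinned (23 nL in DMSO) after 5 h at 37 C; continuous culture at 37 C.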
The nature of test [8]: A CellTox Green Cytotoxicity Assay to monitor cytotoxicity in HEK293 cells - 16 hour (AID 1224888). Note: nearly all actives have a fitted effect of over 35% in size. Note: potency is the fitted concentration of half-maximal effect. The method, boiled down: as §1
Test [9] can be described thus: qHTS RealTime-Glo MT Cell Viability Assay in HepG2 cells - 0 hour (AID 1224889). Note: nearly all actives have a fitted effect of over 50% in size. Note: potency is the fitted concentration of half-maximal effect. The method, boiled down:
as §3

Test [10] in a line: A CellTox Green Cytotoxicity Assay to monitor cytotoxicity in HepG2 cells - 8 hour (AID 1224890). Note: nearly all actives have a fitted effect of over 45% in size. Note: potency is the fitted concentration of half-maximal effect. In outline:
as §2

Structures are written as SMILES. Several values for one entry are separate records, joined by “and”; a condition that tells them apart may be missing. Equal entries are not always repeated. Unmarked numbers belong to inactive results. Inconclusive results are not listed. Activity calls are given as the source filed them. Calls come from the whole dose curve; as a rule, active = well fitted curve in the direction sought with a large enough effect in the repeat runs; inconclusive = weak or mixed curves; inactive = no such curve, though single readings can be large; an effect the other way counts as inactive or inconclusive.
% is set by controls: 0 for no effect and ±100 for the full control effect.

With `Fc1ccc(Oc2ccnc3cc(Cl)cc(Cl)c23)cc1`, the Potency entry in test [1], in test [2], in test [3], in test [4], in test [5] and in test [8] was “inactive” throughout. In addition, the Potency result in test [9] and in test [10] was “inactive” each time. The values for the Potency in test [6] and in test [7] were 11 µM (active) and 7.76 µM (active), respectively.

As to `C[C@H]1O[C@@H](O[C@H]2[C@@H](O)C[C@H](O[C@H]3[C@@H](O)C[C@H](O[C@H]4CC[C@@]5(C)[C@H](CC[C@@H]6[C@@H]5CC[C@]5(C)[C@@H](C7=CC(=O)OC7)CC[C@]65O)C4)O[C@@H]3C)O[C@@H]2C)C[C@H](O)[C@@H]1O`, the Potency entry in test [1], in [2], in test [3], in test [4], in test [5] and in test [7] was “inactive” in each case. The Potency result in test [8], in test [9] and in test [10] was “inactive” throughout. Moreover, in test [6], the Potency is 34.9 nM (active) and 84.9 nM (active).

For `Brc1c(Br)c(Br)c(Oc2c(Br)c(Br)c(Br)c(Br)c2Br)c(Br)c1Br`, the cytotoxicity increase in test [1] was -3.94% [at 15.8 µM]; in test [3] it was 0.162% [at 15.8 µM]; in [4] it was -3.68% [at 15.8 µM]; in [10], -0.348% [at 15.8 µM]. In [2], the cytotoxicity is -0.0157% [at 15.8 µM]. For the same compound, the activity change, negative = cytotoxic in test [5] is 1.53% [at 15.8 µM]. For the same compound, the figures for the activity change, negative = cytotoxicity in [6], in test [7] and in [9] were -0.0351% [at 15.8 µM], 4.64% [at 15.8 µM] and 13.9% [at 15.8 µM], respectively. Also, the activity change in test [8] was -4.12% [at 15.8 µM, active compounds read high].

For `C[CH2][Hg][N]1C(=O)C2C(C1=O)C1(Cl)C(Cl)=C(Cl)C2(Cl)C1(Cl)Cl` (stereo not given), the Potency in test [1] was 4.65 µM (active); in test [3], 8.27 µM (active); in test [4] it was 4.65 µM (active); in test [5], 6.57 µM (active); in [6] it was 2.33 µM (active); in [7], 3.69 µM (active). The results for the Potency in test [8] and in test [10] were 4.65 µM (active) and 8.27 µM (active), respectively. In test [2], the cytotoxicity is 1.33% [at 15.8 µM]. The activity change, negative = cytotoxicity in test [9] is -6.6% [at 15.8 µM].

`CC(=[OH+])/C=C(/C)[O-].CC(=[OH+])/C=C(\C)[O-].CC(=[OH+])/C=C(\C)[O-].[Al]`: the Potency result in test [1], in [2], in test [3], in [4], in test [5] and in test [6] was “inactive” each time. The Potency entry in [7], in [8], in test [9] and in test [10] was “inactive” each time.

With `CCC(C)(C)C(=O)OC1=C(c2ccc(Cl)cc2Cl)C(=O)OC12CCCCC2`, the Potency entry in [1], in test [2], in test [3], in test [4], in test [5] and in [6] was “inactive” each time. The Potency entry in test [7], in test [8] and in test [10] was “inactive” throughout. In addition, the Potency in [9] is 34.7 µM (active).

As for `CCSC(C)CC1CC(=O)C(/C(CC)=N/OC/C=C/Cl)=C(O)C1` (stereo not given), the Potency entry in test [1], in [2], in test [3], in test [4], in test [5] and in [6] was “inactive” in each case. The Potency result in test [7], in test [8], in test [9] and in [10] was “inactive” each time.

Consider `N#Cc1ccccc1Cl`, for which the Potency result in [1], in test [2], in test [3], in test [4], in [5] and in test [6] was “inactive” each time. For the same compound, the Potency result in test [7], in [8], in test [9] and in [10] was “inactive” in each case.

As to `CN(CCCC(=O)c1cccnc1)N=O`, the Potency result in test [1], in [2], in test [3], in [4], in test [5] and in test [6] was “inactive” in each case. The Potency result in test [7], in test [8], in test [9] and in [10] was “inactive” in each case.

Take `N#CNC#N`: the Potency result in test [1], in [2], in [3], in [4], in test [5] and in test [6] was “inactive” throughout. The Potency entry in test [7], in [8], in test [9] and in test [10] was “inactive” each time.

Take `Fc1cccc(Cl)c1CCl`: the Potency entry in test [1], in [2], in [3], in test [4], in test [5] and in test [6] was “inactive” throughout. Further, the Potency result in test [7], in test [8], in [9] and in test [10] was “inactive” throughout.

With `COc1ccc(N)cc1N`, the Potency result in test [1], in test [2], in [3], in test [4], in [5] and in [8] was “inactive” each time. In addition, the Potency entry in [9] and in test [10] was “inactive” each time. Moreover, the Potency in test [6] is 40.1 µM (active); in test [7] it was 25.3 µM (active).

`C=CC(=O)N(C)C`: the Potency entry in [1], in [2], in [3], in [4], in test [5] and in test [6] was “inactive” in each case. The Potency entry in [7], in [8], in test [9] and in [10] was “inactive” each time.

Take `CC(C)OS(C)(=O)=O`: the Potency result in test [1], in [2], in test [3], in test [4], in [5] and in test [6] was “inactive” each time. In addition, the Potency result in [7], in test [8], in [9] and in [10] was “inactive” in each case.

On to `C[C@@H]1O[C@@H](O[C@@H]2C=C3CC[C@@H]4[C@H](CC[C@]5(C)[C@@H](c6ccc(=O)oc6)CC[C@]45O)[C@@]3(C)CC2)[C@H](O)[C@H](O)[C@H]1O`, for which the Potency result in [1], in [2], in [3], in test [4], in test [5] and in test [7] was “inactive” in each case. Besides, the Potency result in [8], in test [9] and in [10] was “inactive” in each case. In [6], the Potency is 0.0301 µM (active).

Turning to `CC(C)[C@H](C(=O)OC(C#N)c1cccc(Oc2ccccc2)c1)c1ccc(OC(F)F)cc1` (stereo not given in full), the Potency result in test [1], in test [2], in test [3], in test [4], in test [5] and in [6] was “inactive” each time. The Potency result in [7], in test [8], in [9] and in test [10] was “inactive” in each case.

Turning to `O=C(CCCN1CCC2(CC1)C(=O)NCN2c1ccccc1)c1ccc(F)cc1`, the Potency result in test [1], in test [2], in test [3], in [4], in test [5] and in test [8] was “inactive” in each case. The Potency entry in [9] and in test [10] was “inactive” throughout. Besides, the Potency in test [6] was 10.7 µM (active); in [7], 16.9 µM (active).

Take `Cc1cccc(OP(=O)(Oc2cccc(C)c2)Oc2cccc(C)c2)c1`: the Potency entry in test [1], in test [2], in test [3], in [4], in [5] and in test [6] was “inactive” throughout. In addition, the Potency entry in test [7], in test [8], in test [9] and in test [10] was “inactive” in each case.

`C[C@@H]1CC[C@@]2(OC1)O[C@H]1[C@@H](O)[C@H]3[C@@H]4CC[C@H]5C[C@@H](O[C@@H]6O[C@H](CO)[C@H](O[C@@H]7O[C@H](CO)[C@@H](O)[C@H](O[C@@H]8OC[C@@H](O)[C@H](O)[C@H]8O)[C@H]7O[C@@H]7O[C@H](CO)[C@@H](O)[C@H](O[C@@H]8O[C@H](CO)[C@@H](O)[C@H](O)[C@H]8O)[C@H]7O)[C@H](O)[C@H]6O)[C@H](O)C[C@]5(C)[C@H]4CC[C@]3(C)[C@H]1[C@@H]2C`: the Potency in test [1] was 1.64 µM (active); in [3], 11.6 µM (active); in [4], 4.63 µM (active); in test [5], 18.4 µM (active); in test [6], 11.6 µM (active); in [7], 6.55 µM (active). Moreover, the Potency in test [8] was 4.63 µM (active); in test [9], 23.2 µM (active); in test [10], 13.1 µM (active). The Potency result in test [2] is “inactive”.

`NNC(=O)c1ccccc1`: the Potency result in test [1], in test [2], in test [3], in test [4], in test [5] and in [6] was “inactive” throughout. Moreover, the Potency entry in [7], in test [8], in [9] and in test [10] was “inactive” each time.
